Screening data (PubChem BioAssay)
Only some compounds are listed: those with a hit (about 4% of all), similar ones and a draw of the others.
Bead autofluor: flagged as autofluorescent in microsphere protease counterscreen; 3.1% of 360,000 active; AID 624483; compound autofluorescence counterscreen, microsphere flow cytometry; active compounds read high; fluorescence intensity (concentration not given with the values); in the data active = fluorescence intensity above about 16000; inconclusive = no clear call, values can overlap the other calls
BoNT F protease: BoNT/F light chain protease inhibitors, primary screen, biochemical, flow cytometry, MLPCN library; AID 588497, 2011; Botulinum neurotoxin type F light chain protease (Clostridium botulinum); Multiplex microsphere protease cleavage assay; 0.22% of 360,000 active; inhibition, % at 10 µM; in the data active = inhibition above about 35%, passing the limit was not always enough; inconclusive = no clear call, values can overlap the other calls; note: plate controls were buffer without enzyme for full effect and enzyme alone for no effect
VHR inh abs: VHR1 phosphatase inhibitors, primary screen, biochemical, absorbance, uHTS; Dual specificity protein phosphatase 3 (Homo sapiens), P51452; recombinant VHR phosphatase, pNPP absorbance; inhibition, % at 13.3 µM; 0.52% of 290,000 active; AID 1654, 2009; in the data active = inhibition above about 50%
Anthrax LF inh2: Bacillus anthracis LF protease inhibitors, primary screen, biochemical, multiplex microsphere, MLPCN library. Lethal factor (Bacillus anthracis), P15917. multiplex microsphere protease cleavage assay. inhibition, % at 10 µM. 0.12% of 360,000 active; note: plate controls were buffer without enzyme for full effect and enzyme alone for no effect
MazEF act: activators of E. coli MazEF toxin-antitoxin RNase, primary screen, biochemical, fluorescence, uHTS; FAM/BHQ RNA-DNA oligo cleavage fluorescence, 5 h; activation, % at 20 µM; 0.32% of 350,000 active; AID 504720, 2011; in the data active = activation above about 50%
BoNT-A LC inh2: BoNT/A light chain protease inhibitors, primary screen, biochemical, flow cytometry, MLPCN library; multiplex microsphere protease substrate cleavage; inhibition, % at 10 µM; 0.17% of 360,000 active; AID 588499, 2011; note: plate controls were buffer without enzyme for full effect and enzyme alone for no effect
BoNTA LC inh 1: BoNT/A light chain protease inhibitors, confirmation, biochemical, flow cytometry, cherry pick 1; AID 602139, 2011; shares compounds with BoNT F protease; 3% of 720 active; inhibition, % at 10 µM; multiplex microsphere protease assay; in the data active = inhibition above about 32%
BoNT-F LC CP1: BoNT/F light chain protease inhibitors, confirmation, biochemical, flow cytometry, cherry pick 1. 720 tested, under 10 active. multiplex microsphere protease cleavage assay. shares compounds with BoNT F protease. inhibition, % at 10 µM. AID 602140, 2011; call rule not given here
LF protease CP1: Bacillus anthracis LF protease inhibitors, confirmation, biochemical, multiplex microsphere, cherry pick 1; multiplex microsphere protease cleavage assay; shares compounds with BoNT F protease; inhibition, % at 10 µM; AID 602142, 2011; 720 tested, under 10 active; call rule not given here
Starred values were filed as active, the others as inactive; ? = inconclusive; . = no result shown. Cut-off read from the data, not from the text of the source, unless noted: active = inhibition above about 30%; inconclusive = no clear call, values can overlap the other calls; inactive = below that.

SMILES	Bead autofluor	BoNT F protease	VHR inh abs	Anthrax LF inh2	MazEF act	BoNT-A LC inh2	BoNTA LC inh 1	BoNT-F LC CP1	LF protease CP1
CCS(=O)(=O)N1CCC(C(=O)Oc2ccc(C(=O)OC)cc2)CC1	5488	-9.2	5.1	-2.0	-17.6	1.2	.	.	.
Cc1cc(C)n(C(=O)COc2c(C)cccc2C)n1	4333	47.2*	16.9	1.8	4.3	1.6	-0.4	-2.1	-0.9
O=c1[nH]c2cc3c(cc2cc1C(c1nnnn1Cc1ccccc1)N1CCN2CCCC2C1)OCCO3 (centres undefined)	9350	0.9	19.9	5.3	-3.6	6.8	.	.	.
O=C(Nc1ccc(C2=NCCN2)cc1)c1ccc(C(=O)Nc2ccc(C3=NCCN3)cc2)c(Cl)c1	3777	-25.2	35.5	-9.1	-17.3	-1.4	.	.	.
O=C(Nc1ccc(F)cc1)C1CCN(C(=O)NCc2ccccc2)CC1	2927	19.3	-19.0	33.1*	7.0	1.6	-1.1	-6.9	-3.0
O=C(COc1ccccc1)N(Cc1nnc(-c2ccccc2Cl)o1)C1CC1	5742	36.9*	.	0.0	-8.6	12.3	1.3	-5.5	4.2
COCC(=O)Nc1nc(-c2ccc([N+](=O)[O-])cc2)cs1	4556	-5.4	13.6	0.3	1.4	-0.9	.	.	.
C=CCn1c(O)c(N=Nc2ccccc2)c2ccccc21	3474	?	8.8	1.2	-9.4	0.6	.	.	.
O=C(O)CSc1nnc(SCc2cccc3ccccc23)s1	10225	4.5	-8.8	2.9	0.6	0.9	.	.	.
O=C(O)c1ccc(NS(=O)(=O)c2ccc(C(=O)Nc3ccccc3)cc2)cc1	6786	-4.5	22.1	2.8	0.5	-4.0	0.9	-0.4	2.6
CCCCCC(=O)Nc1ccc(S(=O)(=O)Nc2cc(OC)nc(OC)n2)cc1	3600	39.4*	1.8	-2.5	-2.3	1.8	-1.4	-2.2	2.1
COc1cccc(NC(=O)Nc2ccc(Br)cn2)c1	4317	-1.5	-25.5	-7.8	4.7	-0.6	.	.	.
COc1ccc(-c2cnc3n2CCCCC3)cc1	3877	41.6*	-0.1	9.4	2.8	5.4	-1.3	-1.4	0.9
O=C(COC(=O)c1ccc2ncsc2c1)Nc1cc([N+](=O)[O-])ccc1Cl	2943	4.0	.	0.2	1.1	0.3	.	.	.
O=S(=O)(c1ccccc1F)N1CCc2ccccc2C1	3906	?	19.3	33.9*	7.9	0.0	-1.0	-1.6	-2.1
CCCCC(=O)Nc1ccc(C(=O)NNC(=O)CCCOc2ccc(Cl)cc2Cl)cc1	9730	-0.4	21.9	1.7	-15.5	0.6	.	.	.
COc1ccccc1NC(=O)CCSc1nnc(-c2ccco2)o1	4597	-7.3	9.1	-5.8	7.7	-1.4	.	.	.
COc1ccc2nc(C)cc(Nc3ccc(C(=O)O)cc3)c2c1	3557	38.6*	.	-2.7	9.5	-1.9	-1.0	-3.0	2.0
CCOC(=O)N1CCN(C(=O)CSc2ccc3nnc(-c4ccncc4)n3n2)CC1	3148	0.5	14.1	-6.2	4.5	-0.3	.	.	.
CCS(=O)(=O)N1CCC(C(=O)Oc2ccccc2)CC1	4002	38.9*	-1.9	-1.8	2.8	1.4	0.3	-3.3	0.8
Cc1cccc(-c2nnn3c2nc(NCCc2ccc(S(N)(=O)=O)cc2)c2ccccc23)c1	7386	-1.3	16.5	3.9	4.8	0.7	.	.	.
OC1CN=C2CCCc3c2n(c2ccc(Cl)cc32)C1 (centres undefined)	4022	24.3	19.2	41.7*	8.7	54.3*	3.9	0.2	7.5
COc1cc(NC(=S)NC(=O)c2ccc(F)cc2)ccc1NC(=O)c1ccco1	2127	7.1	2.3	2.3	0.3	0.6	.	.	.
CCN(CC)CCCN(C(=O)c1ccc(OC)cc1)c1nc(-c2ccc(OC)cc2)cs1	4034	-22.0	11.4	4.1	29.6	-5.9	.	.	.
CCOC(=O)N1CCC(n2c(SCC(=O)NCc3ccccc3)nc3ccccc3c2=O)CC1	5303	-12.2	22.4	-9.6	6.4	-1.1	.	.	.
SMILES	Bead autofluor	BoNT F protease	VHR inh abs	Anthrax LF inh2	MazEF act	BoNT-A LC inh2	BoNTA LC inh 1	BoNT-F LC CP1	LF protease CP1
O=C(COC(=O)/C=C/c1ccccc1[N+](=O)[O-])Nc1ccc(OCc2ccccc2)cc1	2400	-0.5	-6.9	-1.7	2.7	0.2	.	.	.
Cc1cc2cc(CNC(=O)Cc3ccc([N+](=O)[O-])cc3)ccc2n1C	2033	-85.3	-2.7	-64.4	5.8	76.8*	2.0	-10.4	-2.7
Cc1ccc2c(n1)sc1c(-c3ccc(Br)cc3)c(C#N)c(N)nc12	?	16.2	42.0	29.5	-2.7	44.0*	10.6	1.9	4.8
COc1ccc2c(n1)Sc1nc3ccccc3nc1N2	4878	0.9	5.9	5.3	-233.7	29.9*	8.8	-4.6	1.7
COc1ccc(-c2c(C)nn3c(N)c(-c4ccccc4)cnc23)cc1OC	4470	40.1*	1.0	-1.7	0.8	-6.5	0.0	-3.9	-3.1
CCC(=O)N1CCc2cc(-c3csc(NC(=O)c4ccco4)n3)ccc21	3917	34.7*	-12.5	-9.5	10.1	-1.8	2.1	4.9	-0.9
Cc1cc2cc(CNC(=O)Cc3ccc([N+](=O)[O-])cc3)ccc2[nH]1	3872	-31.3	-24.3	7.5	1.7	58.4*	-1.4	-9.2	-2.9
CC(=O)Nc1ccc(C(=O)NNC(=O)c2csc(N3CCOCC3)n2)cc1	2871	-8.0	.	2.0	-12.9	-0.3	.	.	.
CCn1c(=O)c(C(=O)Nc2cccnc2)c(O)c2ccccc21	6137	40.5*	.	4.5	-1.1	4.6	-1.7	-3.4	1.2
Cc1cc(Cl)c(S(=O)(=O)Nc2ccc(S(=O)(=O)N3CCOCC3)cc2)cc1OCC(N)=O	4037	-1.4	8.4	-1.5	-3.4	0.1	.	.	.
Cc1ccc(-n2c(SCC(N)=O)nnc2-c2cnccn2)cc1	3632	?	45.7	36.1*	-3.2	-1.1	0.4	3.6	0.0
FC(F)(F)c1nnc2c(Sc3ccccc3)nc3ccc(Cl)cc3n12	15965	1.5	43.7	-1.7	5.5	0.7	.	.	.
O=C(COc1ccccc1)NCCSc1ccccc1	4246	-3.7	46.3	-1.3	5.6	-0.6	.	.	.
Cn1c(N)c(C(=O)CSc2nnc(N)s2)c(=O)n(C)c1=O	2994	-10.3	.	-12.7	9.5	-0.8	.	.	.
CCOc1ccc(/C=C/C2=Cc3c(sc(NC(=O)CSc4n[nH]c(N)n4)c3C#N)C(C)(C)C2)cc1	7061	37.1*	29.7	57.9*	22.2	85.4*	28.7	6.4	19.6
CCOc1ccc(NC(=O)c2[nH]c(C)c(C(C)=O)c2C)cc1	7115	35.1*	13.9	2.8	3.9	-0.9	-1.6	-6.7	-1.6
CN(CC(=O)Nc1cccnc1Cl)S(=O)(=O)c1ccc(Cl)cc1	?	-5.6	-0.2	-1.5	-4.4	-0.8	.	.	.
COc1ccccc1-c1c(C)nn2c(N)c(-c3ccccc3)cnc12	4105	18.8	-2.4	-1.0	6.4	1.4	.	.	.
